Assay results: PubChem BioAssay (NCI)
About 79,000 compounds went through this panel and 15% of them were active in at least one assay; those are over-represented in the sample as a whole. The source made the active and inactive calls. No stated cut-off is given here; in the data, active means growth inhibition above about 70%; inactive means the rest.

What was measured:
[1] = NCI Yeast Anticancer Drug Screen. Data for the rad52 strain (AID 147);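 further: 0% = growth of vehicle-treated control cultures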; conditions: S. cerevisiae rad52 mutant growth inhibition, hits give high values
In short: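 Vehicle-treated cultures served as the reference for growth inhibition of compound-exposed yeast bearing a DNA repair mutation.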

[2] = NCI Yeast Anticancer Drug Screen. Data for the wt1 strain (AID 149);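 further: 0% = growth of vehicle-treated wt1 cultures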; conditions: S. cerevisiae wt1 strain (SPY 50644) growth inhibition, hits give high values
In short: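 Measured: growth of wt1 yeast under compound versus vehicle treatment, reported as inhibition.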

[3] = NCI Yeast Anticancer Drug Screen. Data for the rad50EPP+ strain (AID 151);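 further: 0% = growth of vehicle-treated control cultures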; conditions: S. cerevisiae rad50 mutant strain, hits give high values
In short: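 In this screen, rad50EPP+ yeast were exposed to compounds. Growth inhibition was scored against vehicle-treated controls.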

[4] = NCI Yeast Anticancer Drug Screen. Data for the rad50 strain (AID 155);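 further: 0% = growth of vehicle-only cultures of the same strain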; conditions: S. cerevisiae rad50 strain growth inhibition, hits give high values
In short: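 Growth of the mutant yeast was measured after compound exposure and referenced to vehicle-treated cultures.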

[5] = NCI Yeast Anticancer Drug Screen. Data for the mec2-1 strain (AID 157); conditions: S. cerevisiae mec2-1 strain, hits give high values
In short: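 Vehicle-treated cultures served as reference for growth inhibition of compound-exposed mec2-1 yeast.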

[6] = NCI Yeast Anticancer Drug Screen. Data for the rad14 strain (AID 159);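 further: 0% = growth of vehicle-treated control cultures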; conditions: S. cerevisiae rad14 strain growth inhibition, hits give high values
In short: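 Here, inhibition of yeast growth was measured after compound exposure, using a strain with a genetic defect in DNA damage repair and vehicle-treated cultures as the reference.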

[7] = NCI Yeast Anticancer Drug Screen. Data for the sgs1 mgt1 strain (AID 161);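 further: 0% = growth of cultures given vehicle only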; conditions: S. cerevisiae sgs1 mgt1 strain, hits give high values
In short: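 Genetically altered yeast, compound exposure, growth inhibition relative to vehicle.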

[8] = NCI Yeast Anticancer Drug Screen. Data for the CLN2oe strain (AID 163);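 further: 0% = growth of vehicle-only control cultures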; conditions: S. cerevisiae CLN2oe strain, hits give high values
In short: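 Inhibition relative to vehicle-treated yeast is reported. Cells: strain with genetic alteration in cell-cycle control, grown with compound.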

[9] = NCI Yeast Anticancer Drug Screen. Data for the cln2 rad14 strain (AID 165);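 further: 0% = growth equal to vehicle treated cultures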; conditions: S. cerevisiae cln2 rad14 strain, hits give high values
In short: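 Each compound was tested on cln2 rad14 yeast. Inhibition of growth was calculated against vehicle-exposed controls.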

[10] = NCI Yeast Anticancer Drug Screen. Data for the bub3 strain (AID 167); conditions: S. cerevisiae bub3 mutant strain, hits give high values
In short: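 Whole-cell yeast assay. The mutant strain was incubated with compounds, and growth inhibition was determined by comparison with vehicle-treated cells.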

[11] = NCI Yeast Anticancer Drug Screen. Data for the wt2 strain (AID 169);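 further: 0% = growth of vehicle-treated yeast cultures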; conditions: S. cerevisiae wt2 strain growth inhibition, hits give high values
In short: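 Inhibition of yeast growth was determined after compound treatment, normalised to controls receiving only vehicle.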

[12] = NCI Yeast Anticancer Drug Screen. Data for the sgs1 strain (AID 173);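 further: 0% = growth of vehicle-only control cultures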; conditions: S. cerevisiae sgs1 mutant, hits give high values
In short: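 Screen format: yeast with repair or checkpoint alterations, compound exposure, growth read relative to vehicle.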

[13] = NCI Yeast Anticancer Drug Screen. Data for the mlh1 rad18 strain (AID 175); conditions: S. cerevisiae mlh1 rad18 strain growth inhibition, hits give high values
In short: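 Vehicle-treated cultures served as the reference for growth inhibition in a yeast strain carrying DNA damage repair alterations exposed to each compound.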

[14] = NCI Yeast Anticancer Drug Screen. Data for the rad18 strain (AID 177); conditions: S. cerevisiae rad18 mutant growth inhibition, hits give high values
In short: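 Test articles were incubated with altered yeast defective in DNA damage repair. Results are given as inhibition of growth versus vehicle.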

[15] = at 5.0 µM (retest, dose inferred, filed as 0.5)
[16] = at 50.0 µM (retest, dose inferred, filed as 5.0)

Measured: growth inhibition

COC(=O)c1ccc2c(c1)Cc1ccccc1-2
inactive: [1]; at 1.2 µM -1% | [1]; at 3.7 µM 5% | [1]; at 11.0 µM 11% | [1]; at 33.0 µM 19% | [1]; at 100.0 µM 28% | [2]; at 1.2 µM -3% | [2]; at 3.7 µM -5% | [2]; at 11.0 µM -3% | [2]; at 33.0 µM -2% | [2]; at 100.0 µM -2% | [3]; at 1.2 µM 2% | [3]; at 3.7 µM 10% | [3]; at 11.0 µM 25% | [3]; at 33.0 µM 39% | [3]; at 100.0 µM 43% | [4]; at 1.2 µM 2% | [4]; at 3.7 µM 10% | [4]; [15] 0% | [4]; at 11.0 µM 13% | [4]; at 33.0 µM 12% | [4]; [16] -11% | [4]; at 100.0 µM 32% | [5]; at 1.2 µM -4% | [5]; at 3.7 µM 1% | [5]; [15] -12% | [5]; at 11.0 µM -12% | [5]; at 33.0 µM -3% | [5]; [16] -4% | [5]; at 50.0 µM 39% | [5]; at 100.0 µM 1% | [6]; at 1.2 µM -3% | [6]; at 3.7 µM -6% | [6]; at 11.0 µM -4% | [6]; at 33.0 µM -3% | [6]; at 100.0 µM -6% | [7]; [15] -5% | [7]; [16] -4% | [7]; at 50.0 µM 46.9% | [8]; at 1.2 µM -1% | [8]; at 3.7 µM 0% | [8]; at 11.0 µM -4% | [8]; at 33.0 µM -3% | [8]; at 100.0 µM -11% | [9]; [15] 35% | [9]; [16] 0% | [9]; at 50.0 µM 29.4% | [10]; at 1.2 µM -7% | [10]; at 3.7 µM -7% | [10]; [15] 0% | [10]; at 11.0 µM 3% | [10]; at 33.0 µM 3% | [10]; [16] -1% | [10]; at 50.0 µM 41.2% | [10]; at 100.0 µM 19% | [11]; at 1.2 µM -3% | [11]; at 3.7 µM -2% | [11]; at 11.0 µM -4% | [11]; at 33.0 µM 3% | [11]; at 100.0 µM 28% | [12]; at 1.2 µM -3% | [12]; at 3.7 µM -4% | [12]; at 11.0 µM -1% | [12]; at 33.0 µM 3% | [12]; at 100.0 µM 17% | [13]; [15] -2% | [13]; [16] 6% | [13]; at 50.0 µM 45.6% | [14]; at 1.2 µM -1% | [14]; at 3.7 µM 1% | [14]; at 11.0 µM 6% | [14]; at 33.0 µM 4% | [14]; at 100.0 µM 9%
active: [4]; at 50.0 µM 72.5%
